Measured values from paper PMC8769072, “Proteome‐scale mapping of binding sites in the unstructured regions of the human proteome” (Molecular Systems Biology, 2022).

Each binder was assayed against TNKS 174-649, O95271.
Sequence of TNKS 174-649, O95271 (O95271 174-649): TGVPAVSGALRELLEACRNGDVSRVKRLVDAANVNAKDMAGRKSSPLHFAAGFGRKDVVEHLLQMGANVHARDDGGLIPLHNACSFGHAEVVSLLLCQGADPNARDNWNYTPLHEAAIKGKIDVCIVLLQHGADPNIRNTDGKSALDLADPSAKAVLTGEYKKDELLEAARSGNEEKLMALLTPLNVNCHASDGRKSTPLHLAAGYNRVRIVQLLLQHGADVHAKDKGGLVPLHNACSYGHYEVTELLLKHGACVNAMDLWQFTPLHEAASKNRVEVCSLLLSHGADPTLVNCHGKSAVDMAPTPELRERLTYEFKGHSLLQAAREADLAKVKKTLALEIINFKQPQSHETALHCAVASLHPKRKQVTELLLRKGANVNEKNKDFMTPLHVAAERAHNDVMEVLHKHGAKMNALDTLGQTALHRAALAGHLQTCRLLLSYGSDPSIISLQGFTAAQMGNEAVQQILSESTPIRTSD

Selected by phage display, active:
MMVESASETIRSAPSG [FOXP4, Q8IVH2] confidence 3
EERPEVLGQRSTDVVD [STK36, Q9NRP7] confidence 2
ERSSGDGEELERLTKP [SLC35A5, Q9BS91] confidence 3
REAPEGMASSLGALNL [CACNA1S, Q13698] confidence 4
EPWLDRVIQGSSTSSS [DIP2A, Q14689] confidence 3
RGLVDGGEAVEARLRD [CGN, Q9P2M7] confidence 3
DELRMEPLGLEGLNML [CRTC2, Q53ET0] confidence 3
AQQALERTPGDGLATM [THAP4, Q8WY91] confidence 3
SVERMGSGIERMGPLG confidence 4
VTSSPIRGAGDGMETE [BLZF1, Q9H2G9] confidence 2
SLIERGAAAGSEDAVK [SPTAN1, Q13813] confidence 2
LDMHTVTREEGEGMET [GCC2, Q8IWJ2] confidence 3
SPQFVGNLRESPLGQE [CCNH, P51946] confidence 2
RTESIRWLIPGQEQEH [TXNDC15, Q96J42] confidence 3
IGRISAEGGEQVERVV [APOL2, Q9BQE5] confidence 3
DIRGLAAGSAETLPAN [PPFIA1, Q13136] confidence 2
RVVDGAEMALPGLATQ [KIF26B, Q2KJY2] confidence 2
QERLIPLGHASKSAPM [ERRFI1, Q9UJM3] confidence 2
VPGLGGPGESRHEPLG [HOXA13, P31271] confidence 2
QYVTREPPEGSLLDVD [FAM83H, Q6ZRV2] confidence 2
QGLLHEAGSTDDRIVV [SPNS1, Q9H2V7] confidence 2
LSTGYLQIAERREPIG [DTNBP1, Q96EV8] confidence 4
DYVLTYNYEGRGSPAG [DSC3, Q14574] confidence 2
AQVLSQRLEAEGLSTL [LENG9, Q96B70] confidence 2
RQEALGAEHNSSALLP [AKAP13, Q12802] confidence 3
GGRTPAARDSIVREVI [MTHFD1L, Q6UB35] confidence 2
GGLDGPRLAIPGMDGG [PAN3, Q58A45] confidence 3
HGDGEVRQPPVGIAVA [BAHCC1, Q9P281] confidence 2
TLNERLAAEGQAIDGA [WDR37, Q9Y2I8] confidence 3
LFLPRTEADGKSYVKY [ENDOG, Q14249] confidence 4
QTIERMGSGVERMGPA confidence 3
LPPAEAVRWAPVGAVA [RUNDC1, Q96C34] confidence 4
SVLQPGIAMETRGLAD [CNGA3, Q16281] confidence 2
DGVARTPPVGMSGQVA [KIF26A, Q9ULI4] confidence 3
PGSLREDPLGEAQPQI [INPP5K, Q9BT40] confidence 4
GGGPDRLEPEMVRMVV [NAB2, Q15742] confidence 2

These binders were tested against SUMO1 1-101, P63165.
Sequence of SUMO1 1-101, P63165 (P63165 whole entry): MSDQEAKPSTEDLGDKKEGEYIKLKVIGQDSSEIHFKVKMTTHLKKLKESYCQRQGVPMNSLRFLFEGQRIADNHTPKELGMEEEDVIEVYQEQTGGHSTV

Selected by phage display, active:
SPAEVVDLTLDEDSRR [C18orf25, Q96B23] confidence 4
DEIVDLTAESLEPVVV [RNF4, P78317] confidence 2
DDDEPIFVGEISSSKP [ZNF280D, Q6N043] confidence 2
EEEDDVVFVSSKPGSP [TTF2, Q9UNY4] confidence 2
VEVIDLTIESSSDEED [PIAS3, Q9Y6X2] confidence 4
GIQYIDLSSDSEDVVS [SMARCAD1, Q9H4L7] confidence 4
PGADVVDLTLDSSSSS [PIAS4, Q8N2W9] confidence 2
AEVVDLTVDEDEPTVV [RNF111, Q6ZNA4] confidence 2
ALENRVAVLENQNKTL [CREB1, P16220] confidence 2
DDDDVVFIESIQPPSI [ZMYM5, Q9UJ78] confidence 3

The binders below were run against SIN3A 295-383, Q96ST3.
Sequence of SIN3A 295-383, Q96ST3 (Q96ST3 295-383): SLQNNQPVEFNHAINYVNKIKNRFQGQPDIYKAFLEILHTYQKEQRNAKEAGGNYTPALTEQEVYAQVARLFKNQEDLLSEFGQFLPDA

Selected by phage display, active:
IEALLEAGQARDAQDV [RRBP1, Q9P2E9] confidence 2
AGGDLAGLLEALSDMG [NFKB2, Q00653] confidence 2
LWEDLLHAAEAHSSAT [PHTF2, Q8N3S3] confidence 2
MAFSELLDLVGGLGRF [SLC22A12, Q96S37] confidence 2
GDWLTMLREASDEIVA [WWC2, Q6AWC2] confidence 2

What follows are binders tested against TLN1 309-401, Q9Y490.
Sequence of TLN1 309-401, Q9Y490 (Q9Y490 309-401): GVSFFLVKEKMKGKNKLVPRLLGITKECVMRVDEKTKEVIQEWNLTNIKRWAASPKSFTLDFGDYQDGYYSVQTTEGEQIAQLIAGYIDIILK

Selected by phage display, active:
WTFSPLTETEMQITAV [PRUNE2, Q8WUY3] confidence 2
SQSDDGPIMWVRPGEQ [RSBN1, Q5VWQ0] confidence 2
QWVTSPLHSPTLKDAH [ARHGAP31, Q2M1Z3] confidence 4
AHLWFDNQIFVADTSE [ATP12A, P54707] confidence 3
AVVWIDSTLHQPMFLL [OR52W1, Q6IF63] confidence 2
GLYPIIWQYPNGTHAY [JMJD1C, Q15652] confidence 2
EDLKWLWYENRIYVLG [NEMP2, A6NFY4] confidence 2
EEESMFFSNPLFLASP [PSD4, Q8NDX1] confidence 2
ALPSTWIENKLYGMSD [RET, P07949] confidence 4
TTGGGWVISRIFDSGY [FMO1, Q01740] confidence 4
DLIFTDSKLYIPLEYR [TPTE, P56180] confidence 4
